The values below come from PubChem BioAssay (NCI).

This is part of a sample that, as a whole, favours compounds with a hit. Of some 83,000 tested, about 20% had one in any assay.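 Assay: single dose, 48 h. Readout: percent growth (0 = no net growth; negative = cell death). Active: <10.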 Values without a mark were called inactive. Calls of active or inactive are those of the source.

Test systems include NCI-H23 lung; NCI-H226 lung; NCI-H322M lung; HOP-62 NSCLC; NCI-H460 lung; NCI-H522 lung; A549/ATCC NSCLC; 786-0 renal; COLO 205 colon; DU-145 prostate.
Holding throughout (assay): NCI-60 one-dose screen, 48 h (100 = growth as untreated, 0 = no growth, -100 = all killed)
What all share (conditions): 10 µM

In the case of `Cc1ccc(C(=O)N2C/C(=C/c3ccc(F)cc3)C(=O)/C(=C/c3ccc(F)cc3)C2)cc1`, the growth in the assay with NCI-H23 lung is 97.6%; with NCI-H226 lung, 86.9%; with NCI-H322M lung it was 90.6%; in the assay on HOP-62 NSCLC, 96.4%; in the assay on NCI-H460 lung, 101%; with NCI-H522 lung, 67.7%. The growth was 94.5% in the assay with A549/ATCC NSCLC, 91.6% in the assay with 786-0 renal, 111% in the assay on COLO 205 colon and 101% in the assay with DU-145 prostate.
Turning to `Nc1c(C(=O)Nc2ccccc2)sc2nc3c(cc12)CCCC3`, the growth in the assay on NCI-H23 lung was 38%; in the assay with NCI-H226 lung, 52.8%; in the assay with NCI-H322M lung, 56.9%; in the assay on HOP-62 NSCLC, 49.9%; in the assay with NCI-H460 lung, 10.9%; in the assay with NCI-H522 lung, 29.7%. Besides, the growth with A549/ATCC NSCLC was 21.7%; with 786-0 renal it was 57%; with COLO 205 colon, 1.79% (active); with DU-145 prostate, 11.1%.
In the case of `CC(=O)C1CCC2C3CC(F)C4=CC(=O)CCC4(C)C3C(O)CC12C` (stereo not given), the growth is 104% in the assay with NCI-H23 lung; 85.9% in the assay on NCI-H226 lung; 90.9% in the assay with NCI-H322M lung; 93% in the assay with HOP-62 NSCLC; 103% in the assay on NCI-H460 lung; 85.8% in the assay on NCI-H522 lung. Moreover, the growth in the assay with A549/ATCC NSCLC was 82.3%; in the assay with 786-0 renal, 96.3%; in the assay with COLO 205 colon, 104%; with DU-145 prostate, 110%.
`COc1ccc(-c2csc(NC(=O)CSc3nc(C)c(-c4ccccc4)n3Nc3ccccc3)n2)cc1`: the growth was 21.8% in the assay with NCI-H23 lung; 63.8% in the assay with NCI-H226 lung; 69.8% in the assay with NCI-H322M lung; 71.1% in the assay on HOP-62 NSCLC; 43.2% in the assay on NCI-H460 lung; 58.2% in the assay on NCI-H522 lung. Besides, the growth was 36.6% in the assay with A549/ATCC NSCLC, 53.3% in the assay on 786-0 renal, 66.6% in the assay with COLO 205 colon and 65.3% with DU-145 prostate.
Regarding `CN(C)Cc1cn(-c2ncc(-c3ccc(C(F)(F)F)cc3)c(NC3CCCCCC3)n2)nn1`, the growth in the assay with NCI-H23 lung is 95.6%; in the assay with NCI-H226 lung, 88.8%; in the assay on NCI-H322M lung, 88.3%; in the assay on HOP-62 NSCLC, 94.2%; with NCI-H460 lung, 93.4%; with NCI-H522 lung, 73.5%. Further, the growth is 95.2% with A549/ATCC NSCLC, 90.4% with 786-0 renal, 70.9% in the assay on COLO 205 colon and 89.3% with DU-145 prostate.
Consider `COc1ccc(OC)c(/C=C/c2nnc(Nc3ccc(Cl)cc3)o2)c1`, for which the growth in the assay with NCI-H23 lung was 87.8%; with NCI-H226 lung, 56.1%; with NCI-H322M lung, 58.6%; in the assay on HOP-62 NSCLC, 35.3%; in the assay with NCI-H460 lung, 15.5%; in the assay on NCI-H522 lung it was 92.9%. The growth with A549/ATCC NSCLC is 40.2%; with 786-0 renal, 27.9%; with COLO 205 colon it was 74.2%; with DU-145 prostate, 78.9%.
On to `CCN(CC)CCCC(C)Nc1ccc2ccc(Cl)cc2n1` (stereo not given), for which the growth in the assay with NCI-H23 lung is 98.5%; with NCI-H226 lung, 93.1%; in the assay with NCI-H322M lung it was 102%; in the assay on HOP-62 NSCLC, 86.9%; with NCI-H460 lung it was 102%; with NCI-H522 lung, 92%. The growth was 98.3% with A549/ATCC NSCLC, 93.8% in the assay with 786-0 renal, 95.7% with COLO 205 colon and 114% in the assay on DU-145 prostate.
Regarding `O=C1Nc2ccc(Cl)cc2/C1=C\c1c(-c2ccc(Cl)cc2)nc2sc(C3CC3)nn12`, the growth with NCI-H23 lung is 67%; in the assay with NCI-H226 lung, 29.7%; in the assay on NCI-H322M lung it was 61.3%; in the assay with HOP-62 NSCLC, -0.353% (active); in the assay with NCI-H460 lung, 51.4%; in the assay on NCI-H522 lung, 42.9%. Further, the growth was 56.4% in the assay on A549/ATCC NSCLC, 31.8% in the assay on 786-0 renal, 71.9% with COLO 205 colon and 59.2% in the assay on DU-145 prostate.
In the case of `C/C(=N\Nc1nc2ccccc2s1)c1ccncn1`, the growth in the assay on NCI-H23 lung is 42.3%; in the assay on NCI-H226 lung, 41.9%; in the assay with NCI-H322M lung it was 46.2%; with HOP-62 NSCLC it was 41.3%; in the assay on NCI-H460 lung, 23.2%; in the assay on NCI-H522 lung, 4.38% (active). The growth in the assay on A549/ATCC NSCLC was 50.6%; in the assay on 786-0 renal, 38.3%; in the assay on COLO 205 colon it was 7.12% (active); in the assay with DU-145 prostate it was 28.3%.
Regarding `CCCCN(CCCC)c1cc(C(=O)CCCCCN)c2ccccc2n1`, the growth with NCI-H23 lung was 94.5%; with NCI-H226 lung, 93%; in the assay on NCI-H322M lung it was -30.8% (active); in the assay with HOP-62 NSCLC it was 110%; with NCI-H460 lung, 31.8%; in the assay on NCI-H522 lung, 76.9%. In addition, the growth is -31.8% (active) in the assay on A549/ATCC NSCLC, 38.8% in the assay with 786-0 renal, 17.4% with COLO 205 colon and -81.1% (active) with DU-145 prostate.
Take `O=[N+]([O-])c1cccc(N=Cc2ccc3c(c2)OCO3)c1`: the growth in the assay on NCI-H23 lung was 104%; in the assay with NCI-H226 lung, 104%; in the assay on NCI-H322M lung, 112%; with HOP-62 NSCLC, 109%; with NCI-H460 lung it was 120%; in the assay on NCI-H522 lung, 89.8%. Besides, the growth is 101% with A549/ATCC NSCLC, 106% in the assay on 786-0 renal, 120% in the assay with COLO 205 colon and 119% in the assay on DU-145 prostate.
In the case of `N#Cc1ncc(-c2ccc(C(F)(F)F)cc2)c(NCc2cc(C(F)(F)F)cc(C(F)(F)F)c2)n1`, the growth in the assay with NCI-H23 lung is 10.6%; in the assay with NCI-H226 lung, 43.8%; in the assay with NCI-H322M lung it was 70.2%; in the assay on HOP-62 NSCLC it was 39.2%; in the assay with NCI-H460 lung, 2.11% (active); in the assay on NCI-H522 lung it was 12.2%. Besides, the growth in the assay on A549/ATCC NSCLC was 29.2%; in the assay on 786-0 renal, 40.3%; with COLO 205 colon, -24.1% (active); with DU-145 prostate it was 28.2%.
On to `CN1CC[C@@H](c2c(O)cc(O)c3c(=O)cc(-c4ccccc4Cl)oc23)[C@@H](O)C1`, for which the growth in the assay with NCI-H23 lung is -13.3% (active); in the assay on NCI-H226 lung it was 11.8%; in the assay on NCI-H322M lung, 4.68% (active); in the assay on HOP-62 NSCLC, 12.1%; in the assay with NCI-H460 lung it was 5.19% (active); with NCI-H522 lung, -42.6% (active). For the same compound, the growth with A549/ATCC NSCLC is 14.2%; in the assay with 786-0 renal, 13%; with COLO 205 colon, -51% (active); in the assay with DU-145 prostate, 1.56% (active).
As for `COc1ccc(-c2nc(-c3nc4cc(Cl)c(F)cc4[nH]3)c3ccccn23)cc1`, the growth is 85.8% in the assay with NCI-H23 lung; 85.1% with NCI-H226 lung; 69.6% in the assay on NCI-H322M lung; 89.5% in the assay with HOP-62 NSCLC; 81.1% in the assay with NCI-H460 lung; 39.5% with NCI-H522 lung. Moreover, the growth in the assay on A549/ATCC NSCLC is 49.4%; in the assay with 786-0 renal it was 79.9%; in the assay on COLO 205 colon it was 79.1%; with DU-145 prostate it was 80.3%.
For `COc1cccc(-c2cc(-c3cccc(NS(C)(=O)=O)c3)nc(N)c2C#N)c1O`, the growth in the assay with NCI-H23 lung is 26.7%; in the assay with NCI-H226 lung, 74.5%; in the assay on NCI-H322M lung it was 34.6%; in the assay on HOP-62 NSCLC it was 52.1%; with NCI-H460 lung, 8.75% (active); in the assay with NCI-H522 lung, 0.405% (active). The growth is 31% with A549/ATCC NSCLC, 49.4% in the assay on 786-0 renal, -6.05% (active) in the assay on COLO 205 colon and 15.1% in the assay on DU-145 prostate.
Turning to `COc1cc(/C=N/NC(=O)c2ccccc2Nc2cccc(C(F)(F)F)c2)cc(OC)c1OC`, the growth in the assay on NCI-H23 lung was 45.3%; in the assay with NCI-H226 lung, 36.9%; in the assay with NCI-H322M lung, 47%; in the assay on HOP-62 NSCLC, 133%; in the assay with NCI-H460 lung, -17.6% (active); with NCI-H522 lung it was 4.06% (active). Besides, the growth with A549/ATCC NSCLC is 15%; with 786-0 renal, 177%; with COLO 205 colon, 54.4%; in the assay with DU-145 prostate, -22.6% (active).
As for `CN1CCC(CNc2cc(C3(C(=O)Nc4cc(C(=O)Nc5ccc(Cl)c(C(F)(F)F)c5)ccc4F)CC3)ncn2)CC1`, the growth with NCI-H23 lung is 44%; in the assay with NCI-H226 lung it was 72.5%; in the assay on NCI-H322M lung it was 39.4%; in the assay with HOP-62 NSCLC, -47.2% (active); in the assay with NCI-H460 lung, 3.98% (active); in the assay on NCI-H522 lung, 46.6%. Besides, the growth with A549/ATCC NSCLC was 13.4%; with 786-0 renal, -38.4% (active); with COLO 205 colon it was -67.3% (active); with DU-145 prostate it was 40.5%.
In the case of `CCc1ccc2c(c1)N(CCO)C1=C(C(=O)OC1)C2c1cc(OC)c(OC)c(OC)c1` (stereo not given), the growth in the assay with NCI-H23 lung was 19.5%; with NCI-H226 lung, 3.03% (active); in the assay with NCI-H322M lung, 13.7%; with HOP-62 NSCLC it was 28.8%; in the assay with NCI-H460 lung, 2.43% (active); in the assay with NCI-H522 lung, -40.4% (active). In addition, the growth in the assay on A549/ATCC NSCLC was 16.3%; in the assay on 786-0 renal, 20.2%; with COLO 205 colon, -69.3% (active); in the assay on DU-145 prostate, -28.3% (active).
In the case of `CSCCCNC(=O)c1ccc2c(c1)/C(=C/c1[nH]c(C)cc1C)C(=O)N2`, the growth in the assay on NCI-H23 lung is 28.6%; in the assay with NCI-H226 lung it was 41.8%; in the assay on NCI-H322M lung it was 50.4%; in the assay on HOP-62 NSCLC, 35.5%; with NCI-H460 lung, 30.8%; in the assay on NCI-H522 lung, 41%. Moreover, the growth in the assay on A549/ATCC NSCLC was 29.2%; in the assay on 786-0 renal, 6.49% (active); in the assay with COLO 205 colon it was 31.5%; with DU-145 prostate, 27.9%.
Regarding `N=C(N)c1ccc(-c2ccc(-c3cccs3)o2)cc1`, the growth is 85.1% in the assay on NCI-H23 lung; 67.5% with NCI-H226 lung; 12.8% with NCI-H322M lung; 64.7% in the assay on HOP-62 NSCLC; 0.151% (active) in the assay on NCI-H460 lung; 61.9% in the assay with NCI-H522 lung. In addition, the growth in the assay with A549/ATCC NSCLC is 45.4%; in the assay with 786-0 renal, 62.3%; with COLO 205 colon, -97.4% (active); in the assay on DU-145 prostate it was 57.9%.
